HEK cytotox – cytotoxic compounds in HEK 293 cells; HEK 293 viability, ATP luminescence (CellTiter-Glo), 48-72 h; Potency, µM (doses to about 115 µM), inactives show top-dose activity change, negative = cytotoxicity, usual class: inhibitors; actives 6.6% (n = 94,000); also: nearly all actives have a fitted effect of over 60% in size
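Cytotoxicity was scored by loss of ATP-coupled luminescence (CellTiter-Glo) in HEK 293 cells. Compound treatment ran 48 or 72 hr at 37 degree Celsius, 5% CO2, 95% humidity.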
3T3 cytotox – NIH 3T3 cell cytotoxicity; NIH 3T3 viability, CellTiter-Glo ATP luminescence, 48-72 h; Potency, µM (top dose mostly 96.7 µM), inactives show top-dose activity change, negative = cytotoxicity, hits mostly inhibitors; actives 4.3% (n = 94,000); AID 1345082; also: nearly all actives have a fitted effect of over 55% in size
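First NIH 3T3 cells are plated at 400 cells/well; next compound is pinned in; then plates incubate 48 or 72 hr at 37 °C; finally CellTiter-Glo is added and luminescence read after 10 min.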
NPR1 antag – antagonists of human natriuretic peptide receptor Npr1; AID 1347048; Potency, µM (top dose mostly 46.3 µM), inactives show at the top dose activity change, negative = inhibition, most hits filed as inhibitors; P16066; HEK293 hNpr1 GloSensor cGMP, ANP-stimulated luminescence; actives 1.6% (n = 76,000); calls by dose curve; also: nearly all actives have a fitted effect of over 60% in size
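HEK293 cells stably expressing human Npr1 and cGMP GloSensor pGS-40F, loaded 2 h with 2% GloSensor reagent, given compound 30 min at room temperature. Luminescence read before and 20 min after 0.1 nM hNppA.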
Luciferase inh – blocks purified firefly luciferase enzyme activity; AID 1347043; actives 2.5% (n = 76,000); Potency, µM (highest dose often 115 µM), hits mostly inhibitors; purified P. pyralis luciferase, luminescence, biochemical; also: nearly all actives have a fitted effect of over 65% in size
Target sequence (P08659 whole entry, looked up): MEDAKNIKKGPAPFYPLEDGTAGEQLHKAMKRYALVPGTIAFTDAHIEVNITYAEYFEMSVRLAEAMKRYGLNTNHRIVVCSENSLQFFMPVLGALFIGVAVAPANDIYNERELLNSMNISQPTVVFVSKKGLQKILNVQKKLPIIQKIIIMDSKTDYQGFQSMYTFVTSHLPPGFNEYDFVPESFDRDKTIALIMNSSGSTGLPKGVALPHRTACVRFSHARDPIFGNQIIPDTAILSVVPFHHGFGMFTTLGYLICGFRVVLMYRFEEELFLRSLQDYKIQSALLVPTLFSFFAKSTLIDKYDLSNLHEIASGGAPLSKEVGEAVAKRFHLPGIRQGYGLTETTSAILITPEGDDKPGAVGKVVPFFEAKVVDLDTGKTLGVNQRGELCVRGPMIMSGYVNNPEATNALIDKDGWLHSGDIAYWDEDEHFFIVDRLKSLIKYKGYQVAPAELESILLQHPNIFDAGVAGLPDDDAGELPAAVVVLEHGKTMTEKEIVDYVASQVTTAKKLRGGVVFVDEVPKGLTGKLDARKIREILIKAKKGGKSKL
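Luminescence read by CCD imager after adding enzyme (10nM final) to wells holding compound, titrated in qHTS. Substrates 10uM each D-luciferin and ATP; buffer 50mM Tris acetate pH 7.5, 10mM Mg acetate, Tween-20, BSA.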
The depositor's hits bear a star; i = inactive; ? = inconclusive; · = not tested or not shown; ! = repeats disagree; [ ] = another dose, or the depositor's remark. An excerpt weighted towards active compounds, which were near 11% of everything screened. Unless noted, calls follow the shape of the dose curve; as a rule, active = well fitted curve in the direction sought with a large enough effect; inconclusive = small, poorly fitted or top-dose-only effect, or another doubt; inactive = no such curve, though single readings can be large; an effect the other way counts as inactive or inconclusive. % is scaled to controls: 0 for no effect and ±100 for the full control effect; potency is read from the fitted curve at half-maximal effect.

SMILES	HEK cytotox	3T3 cytotox	NPR1 antag	Luciferase inh
O=c1cc(N2CCOCC2)oc2c(-c3ccccc3O)nccc12	-22.5%[172 µM]	?	-0.1%[70.6 µM]	i
Cc1nc(CC2CCN(C(=O)c3cc4c(s3)CCC(C)C4)CC2)no1 (stereo not drawn)	?	?	-2.3%	39.8µM*
Cc1noc(C)c1S(=O)(=O)N1CCC(Oc2ccc(-c3noc(C(C)C)n3)cc2)C1 (stereo not drawn)	20µM*	-27.7%	·	·
Cc1ccc(CN2C[C@H]3CN(Cc4ccc(OC(F)(F)F)cc4)CCN3C2=O)cc1	70.8µM*	50.1µM*	?	i
CCCc1noc(-c2cn(C3CCN(C(=O)c4ccc(F)c(F)c4)CC3)nn2)n1	?	12.6µM*	-23.7%	i
COc1ccc(-c2ccc3ncc(Nc4ccccc4C)n3n2)cn1	?	89.1µM*	-1.2%[70.6 µM]	i
CCCc1nnc(C[C@@H]2C[C@@H](C(C)C)[C@H](CN3CCN(C(C)=O)CC3)C=C2C)o1	100µM*	-11.6%[174 µM]	-6.5%[70.6 µM]	i
CNC(=O)c1cccc(-c2cnc(Nc3cccnc3)c3c2CCO3)c1	?	?	-1.6%[70.6 µM]	25.1µM*
Cc1cccc2c1O[C@H]1[C@H](CO)CN([S+](=O)([O-])Cc3ccccc3)[C@@H]21	79.4µM*	?	·	·
N#Cc1cccc(NC(=S)N[C@H]2CO[C@H]3[C@@H]2OC[C@@H]3n2nnnc2Oc2cccc(N3CCOCC3)c2)c1	44.7µM*	-28.3%	0.0%	i
Cc1nn2c(c1-c1ccccc1OCc1ccccc1)N(C(=O)C1CCC1)CCC2	39.8µM*	?	1.4%[70.6 µM]	i
Cc1ccc(C(=O)N2CCCN(c3cc(-c4ccc(Cl)cc4)[nH]n3)CC2)cn1	?	-21.0%	?	i
O=C(Nc1cc(F)cc(C(F)(F)F)c1)N1CCC(Cn2cccn2)CC1	?	?	-8.3%	i
Cc1ccc(-c2noc([C@@H]3Cc4nc[nH]c4CN3Cc3ccc(CO)o3)n2)cc1	-19.4%[172 µM]	-10.3%[174 µM]	1.7%[70.6 µM]	63.1µM*
Cn1ncc2c(C(=O)N3CCCC3)cc(-c3ccccc3C(F)(F)F)nc21	-28.0%	-26.5%	·	·
COc1cccc(CNC(=O)C2CCCCc3nnc(-c4ccccc4)n32)c1 (stereo not drawn)	-27.6%	-16.1%	·	·
COc1ccccc1-c1ccc2ncc(Nc3ccc4c(c3)OCO4)n2n1	?	?	-4.2%[70.6 µM]	i
Cc1ccc(CN2CC[C@@H]3[C@H]2C(=O)NC[C@H](CCC(=O)N2CCN(c4ccccn4)CC2)N3C)cc1	?	?	-13.7%	i
COc1ccc(C2Cn3cnc(C(=O)N4CCC(C(=O)Nc5ccc(C)c(C)c5)CC4)c3CO2)cc1 (stereo not drawn)	-0.9%	i	-23.5%	i
O=C(c1ccc(Cl)nc1)N1CCC2(CC1)CCN(Cc1cccs1)c1ccccc1O2	25.1µM*	?	?	i
Cc1cc(C)n(C2CN(Cc3cccc(OCC(O)CN4CCOCC4)c3)C2)n1 (stereo not drawn)	1.0%	4.0%	0.4%	i
COc1ccccc1C(=O)Nc1cccc(-c2nnc3n2CCCC3)c1	-4.3%	-24.2%	3.2%	?
O=C(CCC1CCN(S(=O)(=O)c2cccc(F)c2)CC1)N1CCc2ccccc2C1	?	?	?	i
O=C(c1cnccn1)N1CCCC(c2noc(COc3ccccc3F)n2)C1 (stereo not drawn)	-15.7%	-29.3%	7.9%	i
Cc1ccc(Nc2ccnc(N3CCN(C(=O)c4ccccc4Cl)CC3)n2)cc1	39.8µM*	?	·	·
SMILES	HEK cytotox	3T3 cytotox	NPR1 antag	Luciferase inh
Cc1ccc(CN2CC[C@H](c3nc4cc(C)ccc4o3)C2)cc1	?	?	0.0%[70.6 µM]	44.7µM*
COc1ccccc1Nc1ccnc(N2CCN(C(=O)c3ccccc3Cl)CC2)n1	?	39.8µM*	·	·
COc1ccc(Nc2cc3c(cn2)CN(Cc2ccncc2)CCN3)cc1OC	?	?	-1.3%[70.6 µM]	i
CCc1ccc(N2CC(c3noc(-c4ccc5c(c4)OCO5)n3)CC2=O)cc1 (stereo not drawn)	?	?	6.1%	i
O=C(c1ccc(Cl)nc1)N1CCC2(CC1)CC(c1cccc(C(F)(F)F)c1)=NO2	35.5µM*!	?	·	·
Fc1cc(F)cc(-c2ccc(CN3CC4CCC(C3)N4c3ccc(C(F)(F)F)cc3)cc2)c1	0.5%	i	·	·
O=C(Nc1ccc(-c2nnc3n2CCCC3)cc1)c1cccc(F)c1	-13.3%	-9.0%	-1.9%	i
CN1CCN(c2ccc3ncc(Nc4ccc5c(c4)OCCO5)n3n2)CC1	?	?	-0.9%[70.6 µM]	i
O=C(C1CN(c2ccc(Cl)cc2)C(=O)N1)N1CCN(Cc2ccccc2)CC1 (stereo not drawn)	25.1µM*	?	0.0%	i
COc1cccc(C(=O)NC[C@@H]2CC[C@H]3C[C@@H]2C3(C)C)c1	89.1µM*	?	-1.3%[70.6 µM]	i
Cc1cc(-c2cnc3[nH]cc(CC(=O)NCc4cccnc4)c3c2)ccn1	?	?	1.3%[70.6 µM]	i
CNS(=O)(=O)CCNc1nc(-c2ccccn2)nc2c1c(C)nn2C	3.0%	-0.5%	9.1%	i
Cc1ccc(C2Cn3nnc(C(=O)N4CCC(C(=O)NCc5ccccc5F)CC4)c3CO2)cc1 (stereo not drawn)	-1.0%	i	2.4%	22.4µM*
Cc1cccc(OCC(=O)NCCn2cccc2-c2nc(-c3ccc4c(c3)OCO4)no2)c1	?	?	-16.2%	14.1µM*
CO[C@H]1C(=O)N(C(C)C)[C@H]1C1CCN(C(=O)c2cccc(C#N)c2)CC1	-16.1%	-14.0%	4.1%	i
Cc1ccc(NC(=O)C2CCN(C(=O)c3ncn4c3COC(c3ccc(F)cc3)C4)CC2)cc1C (stereo not drawn)	12.5%	i	0.7%	35.5µM*
COc1ccc(F)cc1-c1cccc(C(=O)NCCNC(=O)c2ccccc2F)c1	39.8µM*	?	·	·
C#CCNC(=O)C1CCCN1Cc1ccc(-c2cncnc2)cc1 (stereo not drawn)	-17.9%[172 µM]	-12.7%[138 µM]	·	·
COc1cccc(C(=O)N2CCC(n3cc(-c4nc(-c5ccccc5)no4)nn3)CC2)c1	44.7µM*	?	?	?
Cc1ccc(NC(=O)CN2C(=O)NC(c3ccc(Cl)cc3)C3=C2COC3=O)cc1 (stereo not drawn)	?	?	-21.4%	i
C[S+](=O)([O-])N1Cc2ccccc2OC2(CCN(C(=O)c3ccc(N)nc3)CC2)C1	-12.9%	-14.3%	·	·
CC(C)c1noc(CC2CCN(C(=O)c3ccc4c(c3)OCO4)CC2)n1	?	?	-13.5%	i
CC(=O)Nc1cccc2ccc(OCc3nnc(C(=O)N4CCC[C@@H]4c4ccc(Br)cc4)n3Cc3ccccc3)cc12	?	?	-24.5%	i
O=C(NCCc1ccccn1)C1c2ccccc2C(=O)N(C2CCCCC2)C12CCCCC2 (stereo not drawn)	44.7µM*	?	-11.3%	i
O=C(c1cccnc1)N1CCC2(CC1)CC(c1cccc(C(F)(F)F)c1)=NO2	?	-25.4%	·	·
COc1ccc(-c2c(C(=O)NCCCc3ccccc3)nc3sccn23)cc1	?	35.5µM*	·	·

Bioassay records from PubChem.
